Assay results from PubChem BioAssay.
Unmarked numbers belong to inactive results. The source made the active and inactive calls. Unless noted, no stated cut-off is given here; in the data, active means inhibition above about 28%; inactive means the rest.

Columns and labels:
[1] = StAR promoter reporter inhibitors, counter-screen for LRH-1 inverse agonist project, cell-based, luminescence, high throughput (AID 651611); conditions: StAR promoter luciferase reporter counterscreen, at 3.6 µM, stronger effect = higher value
[2] = biological target: Nuclear receptor subfamily 5 group A member 2 (Homo sapiens) (UniProt O00482); test: LRH-1 (NR5A2) inverse agonists, retest, confirmation, cell-based, luminescence (AID 651613; in the data active means inhibition above about 42%;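 further: HEK293T cells co-transfected with LRH-1 and StAR promoter luciferase reporter; 0% = vehicle wells and 100% = parental cells lacking receptor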); conditions: cell-based LRH-1 luciferase reporter, inverse agonism; at 3.6 µM; stronger effect = higher value
Sequence of Nuclear receptor subfamily 5 group A member 2 (Homo sapiens) (O00482 whole entry, looked up): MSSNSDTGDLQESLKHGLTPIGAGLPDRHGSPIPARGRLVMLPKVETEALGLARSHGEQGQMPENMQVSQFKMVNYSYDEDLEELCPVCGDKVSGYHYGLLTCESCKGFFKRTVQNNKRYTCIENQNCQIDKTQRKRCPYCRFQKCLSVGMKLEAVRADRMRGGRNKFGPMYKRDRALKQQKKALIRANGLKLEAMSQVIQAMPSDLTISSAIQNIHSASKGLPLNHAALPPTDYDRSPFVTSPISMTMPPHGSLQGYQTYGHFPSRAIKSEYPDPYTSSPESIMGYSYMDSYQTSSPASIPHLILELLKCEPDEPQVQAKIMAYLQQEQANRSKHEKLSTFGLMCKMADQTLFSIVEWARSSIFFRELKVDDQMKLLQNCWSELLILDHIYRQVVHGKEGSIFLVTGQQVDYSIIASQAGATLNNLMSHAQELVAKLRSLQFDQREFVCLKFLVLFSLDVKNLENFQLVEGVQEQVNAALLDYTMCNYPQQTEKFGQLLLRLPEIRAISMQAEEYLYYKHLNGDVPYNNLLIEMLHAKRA

[3] = biological target: Steroidogenic factor 1 (Homo sapiens) (UniProt Q13285); test: SF1 (NR5A1) inverse agonists, counter-screen for LRH-1 inverse agonist project, cell-based, luminescence, high throughput (AID 651614; in the data active means inhibition above about 44%;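 further: cells cotransfected with StAR promoter reporter and SF1 expression vector; 0% = vehicle on cells with receptor and 100% = vehicle on cells lacking receptor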); conditions: cell-based SF1 luciferase reporter, at 3.6 µM, stronger effect = higher value
Sequence of Steroidogenic factor 1 (Homo sapiens) (Q13285 whole entry, looked up, the tested form may be a part): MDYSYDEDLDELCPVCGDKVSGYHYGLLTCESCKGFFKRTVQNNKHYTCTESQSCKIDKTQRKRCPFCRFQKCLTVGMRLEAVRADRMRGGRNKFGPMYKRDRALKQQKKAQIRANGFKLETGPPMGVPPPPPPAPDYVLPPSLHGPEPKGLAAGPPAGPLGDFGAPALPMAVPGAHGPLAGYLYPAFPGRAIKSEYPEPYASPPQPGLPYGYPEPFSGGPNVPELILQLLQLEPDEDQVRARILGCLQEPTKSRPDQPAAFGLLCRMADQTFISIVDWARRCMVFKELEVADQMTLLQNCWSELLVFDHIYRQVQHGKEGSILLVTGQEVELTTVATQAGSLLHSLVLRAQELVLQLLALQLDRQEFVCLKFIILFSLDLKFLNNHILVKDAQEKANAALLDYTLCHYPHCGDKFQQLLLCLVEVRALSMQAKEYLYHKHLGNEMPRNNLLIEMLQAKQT

[4] = VP16 transactivation reporter inhibitors, counter-screen for LRH-1 inverse agonist project, cell-based, luminescence, high throughput (AID 651615; in the data active means inhibition above about 33%); conditions: Gal4-VP16 luciferase reporter cells, at 3.6 µM, stronger effect = higher value

SMILES	inhibition [1]	inhibition [2]	inhibition [3]	inhibition [4]
CC(=O)Nc1cc(-c2ccc(F)cc2)cn2c(-c3ccc(S(C)(=O)=O)cc3)cnc12	12.6%	51.4% (active)	48.7% (active)	-16.1%
CCOc1cc2c(cc1OCC)C(c1ccc(OC)cc1)N(c1ccccc1)C(=O)C2 (stereo unspecified)	-4.63%	3.16%	-5%	-4.52%
CCOc1ccc(NC(=O)CN2CCN(CC(=O)Nc3ccc(OC)cc3)CC2)cc1	9.49%	58.5% (active)	56.2% (active)	8.13%
O=C(COC(=O)Cn1[nH]c(=O)c2ccccc2c1=O)NNC(=O)c1ccc(Br)cc1	27.8% (active)	32.1%	35.8%	-7.59%
CCn1nnc(NC(=O)c2ccc([N+](=O)[O-])o2)n1	10.3%	57.8% (active)	59.9% (active)	-13.8%
COc1cc(C(=O)OCC(=O)Nc2ccc(N3CCOCC3)cc2)ccc1OCC(C)C	14.1%	54.5% (active)	65.5% (active)	-7.28%
CCOc1ccc(NC(=O)CSc2nncc(=O)[nH]2)cc1	8.36%	63% (active)	57.7% (active)	-11.2%
Cc1ccc(S(=O)(=O)Oc2ccccc2/C=N/NC(N)=S)cc1	42.5% (active)	70.6% (active)	66.8% (active)	47.2% (active)
NS(=O)(=O)c1ccc(CCNC(=O)COc2ccc3c4c(c(=O)oc3c2)CCC4)cc1	13.4%	41.7% (active)	38.2%	-15.4%
